Screening data deposited in PubChem BioAssay by National Center for Advancing Translational Sciences (NCATS).
An excerpt weighted towards active compounds, which were near 8% of everything screened.
HCV inh – inhibitors of hepatitis C virus infection; Huh7.5.1 HCVcc-Cre infection, luciferase reporter, 44 h; Potency, µM (series often up to 41.8 µM), most hits filed as inhibitors; hit rate 3.4% among 340,000; AID 651820; active = well fitted inhibition curve with a large enough effect; inconclusive = small, poorly fitted or top-dose-only effect, or another doubt; inactive = no such curve, though single readings can be large or run the other way
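Infectious HCVcc-Cre (~0.5 moi) was added to cells just after compound, with cells seeded 4 h earlier at 1,000 per well. Luciferase activity after 44 h culture reported infection; substrate was incubated 15 min at room temperature before reading.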
Marburg entry inh – inhibitors of Marburg virus binding or cell entry; Marburg virus pseudotyped entry inhibition, cell reporter; Potency, µM (series often up to 37.8 µM), hits mostly inhibitors; hit rate 1.8% among 300,000; AID 540276; calls by dose curve; tested in HEK293 cells
Lassa entry inh – inhibitors of Lassa virus binding or cell entry; Lassa virus pseudotype entry inhibition, cell reporter; Potency, µM (top dose mostly 37.9 µM), most hits filed as inhibitors; hit rate 1.2% among 300,000; AID 540256; calls by dose curve; tested in HEK293 cells; note: nearly all actives have a fitted effect of over 50% in size
SARS PLP yeast – inhibitors of SARS-CoV papain-like protease in yeast; S. cerevisiae expressing SARS-CoV PLpro, growth rescue; Potency, µM (doses to about 32.9 µM), actives largely listed as activators; hit rate 0.19% among 330,000; AID 485353; calls by dose curve; note: nearly all actives have a fitted effect of over 55% in size
FMDV inh – antivirals against foot and mouth disease virus; FMDV antiviral cell-based qHTS; Potency, µM (doses to about 57.9 µM), usual class: inhibitors; hit rate 1.2% among 410,000; AID 1159524; calls by dose curve; tested in HEK293T cells; note: read-out not given here; nearly all actives have a fitted effect of over 45% in size
HCMV antiviral – inhibitors of human cytomegalovirus; hit rate 4.5% among 410,000; HFF cells, HCMV-luciferase reporter, 72 h; active compounds read low; activity change, negative = inhibition, % at 57.5 µM; AID 1259415; in the data active = activity change below about -60%; inconclusive = no clear call, values can overlap the other calls; inactive = above about -39%
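HFF cells seeded 16 h at 37C, treated with compounds, infected with luciferase-reporter HCMV at MOI 1 PFU/cell; luciferase read at 72 h post infection, normalized to buffer-only and Salinomycin controls.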
Numbers stand for hits; n = inactive; u = inconclusive; x = no result shown; [ ] = remark or other dose.

SMILES | HCV inh | Marburg entry inh | Lassa entry inh | SARS PLP yeast | FMDV inh | HCMV antiviral
Nc1ccc(Cc2nc3cc4ccccc4cc3[nH]2)cc1 | n | u | 2.6µM | n | x | u
O=C(c1ccc2c(c1)OCO2)N(c1ccc(Br)cc1)C1C=CS(=O)(=O)C1 (stereo not given) | n | n | n | n | n | -60.3
CCC(=O)Nc1nc(C)c(-c2csc(Nc3cccc(O)c3)n2)s1 | 7.08µM | x | x | n | n | n
CC(CNC(=O)c1ccc(CSc2nc3ccncc3n2Cc2cccc(F)c2)cc1)c1ccccc1 (stereo not given) | x | u | x | x | u | -70.2
CN(c1cccc(NC(=O)CN(c2cccc(Cl)c2)S(=O)(=O)c2ccccc2)c1)S(C)(=O)=O | 11µM | u | u | n | n | u
Cc1ccc2[nH]c3c(=O)n(CC(=O)N4CCN(c5ccccc5F)CC4)ncc3c2c1 | x | x | n | x | n | n
COc1cccc(C(=O)Nc2c(C(=O)N3CCN(c4ccc(F)cc4)CC3)oc3ccccc23)c1 | x | x | n | x | n | n
COc1ccc(/C=C/C(=O)NCC2Cc3cc(Cl)cc(-c4ncccn4)c3O2)cc1 (stereo not given) | x | x | x | x | n | x
CCc1ccc(NC(=O)C2CCCN(S(=O)(=O)c3ccc(F)cc3)C2)cc1 (stereo not given) | x | n | u | x | u | n
CCCOc1ccc(C(=O)NNC(=S)NC(=O)c2cccs2)cc1 | u | 11.2µM | u | n | n | u
Cc1ccc(NC(=O)CN(C)CC(=O)Nc2cccc(F)c2)cc1S(=O)(=O)N1CCCCCC1 | u | u | u | n | 25µM | -66
CCOC(=O)C(C)NC(=O)C1CCN(c2ncnc3c2nc2n3CCCCC2)CC1 (stereo not given) | x | x | n | x | n | -84.5
CCN(CC)CCNC(=O)Nc1ccc2c(c1)N(Cc1ccccc1)C(=O)c1ccccc1S2 | x | u | u | x | n | -60.8
COCCNC(=O)C(c1ccc(C)o1)N(Cc1ccco1)C(=O)c1snc(C(N)=O)c1N (stereo not given) | n | n | n | n | n | u
CCn1ncc([C@@H]2C[C@H]3CN(Cc4ccccc4C)C(=O)[C@]34CCCN24)c1C | n | x | x | n | n | n
CCN(CC)S(=O)(=O)c1csc(C(=O)NCc2ccccc2)c1 | u | n | u | n | u | -71
CC(=O)c1ccc(OCCCC(=O)Nc2ccc(Cl)c(S(=O)(=O)N3CCOCC3)c2)cc1 | 2.5µM | x | x | x | 16µM | -79
O=C(Nc1ncccc1O)c1c(O)c2ccccc2[nH]c1=O | n | x | x | n | n | -77
C=Cc1ccc(Cn2c(C(=O)O)c(CNC3CCCCC3)c3ccc(OC)cc32)cc1 | x | x | n | x | n | n
CCc1ccc(CNC(=O)COc2cc(=O)n(CC)c3ccccc23)cc1 | x | n | n | x | n | n
COc1ccc2c(c1)CCC/C(C)=C/C(=O)c1ccccc1O2 | x | x | x | x | x | n
COc1cccc(-c2sc3ccccc3c2-c2ccc(OCCN(C)C)cc2)c1 | 11µM | x | x | n | u | n
COc1ccc(N=C2S/C(=C\c3ccc(Cl)c([N+](=O)[O-])c3)C(=O)N2CCN(C)C)cc1 | u | x | x | n | 28µM | n
OC(CN1CCNCC1)Cn1c2ccccc2c2ccccc21 (stereo not given) | n | x | x | n | n | u
Cc1ccc2sc(NNC(=O)c3cc(-c4cccs4)nc4ccccc34)nc2c1C | n[8.37 µM] | n | n | n | x | n
SMILES | HCV inh | Marburg entry inh | Lassa entry inh | SARS PLP yeast | FMDV inh | HCMV antiviral
O=C(CCS(=O)(=O)c1ccc(Br)cc1)N1CCN(c2ccc(F)cc2)CC1 | n | x | x | n | n | -65.0
Cc1ccccc1-c1cc(C(=O)Nc2sc(C)c(C)c2C(N)=O)c2ccccc2n1 | 4.5µM | u | 16µM | n | u | n
N#Cc1ccc(Nc2nc(-c3ccc(O)cc3O)cs2)cc1C(F)(F)F | 11.2µM | x | x | n | 35.5µM | x
CCN(CC(=O)Nc1ccc(NC(C)=O)cc1)C(=O)c1ccc(COc2ccccc2)o1 | n | x | x | n | n | n
Cc1cccc(N2CCN(S(=O)(=O)c3ccc4c(c3)CCCN4C(=O)C3CCC3)CC2)c1C | 14µM | x | 6.3µM | n | u | u
O=C(Cc1nnc(NC(=O)Nc2ccc(Cl)cc2)s1)NCc1ccccc1 | n | n | n | u | n | n
O=C(C[n+]1ccc(C(=O)c2ccccc2)cc1)Nc1ccc(C(F)(F)F)cc1 | 2µM | u | n | n | n | n
O=C(c1ccccc1)c1cc([N+](=O)[O-])ccc1N1CCCC1 | u | n | n | n | u | -61
Cc1nc(Nc2nc(-c3ccccc3)cc(=O)[nH]2)nc2ccccc12 | 8.9µM | u | u | x | n | n
CCOC(=O)c1c(Oc2ccc(OC)cc2)nnc(-c2ccccc2)c1-c1ccccc1 | x | n | n | x | u | n
CC(C)(C)OC(=O)N1CCC(c2c(C(=O)N3CCCCC3)cnn2-c2ccccc2Cl)CC1 | x | x | u | x | n | n
CCCCc1c(Cc2ccccc2)ncn1CCc1ccccc1OC | x | x | x | x | u | -76
COc1ccccc1C1CCN(Cc2ccc(Cl)cc2Cl)CC1 | n | u | n | n | n | n
Cc1ccc(Cl)cc1NC(=O)c1ccc(NC(=O)N2CCSc3ncccc32)cc1 | x | x | n | x | u | u
CCN(CC)C(=O)c1ccc(-c2nnc(OC)c3ccccc23)cc1 | n | n | n | n | n | -66
COc1ccc(CNC(=O)c2sc(=O)n(Cc3ccc(C)cc3)c2C)cc1OC | x | x | x | x | 25µM | n
COc1ccc(S(=O)(=O)Oc2ccc3c(c2)O/C(=C\c2cccnc2)C3=O)cc1 | u | n | n | n | n | -110
Cc1ccc(NC(=O)Cn2c(O)c(N=NC(N)=O)c3ccccc32)cc1 | n | u | u | n | n | n
Cc1ccc(S(=O)(=O)N(C)CC(O)Cn2c3ccccc3c3ccccc32)cc1 (stereo not given) | n | n | n | n | n | n
COc1cc(-c2ccc(Nc3ccccc3C(=O)O)c(OC)c2)ccc1Nc1ccccc1C(=O)O | n | u | u | n | n | -67.7
COc1ccc(C2c3cc4c(cc3OC(N3CCOCC3)C2C)OCO4)c(OC)c1 (stereo not given) | u | u | 6.31µM | x | n | u
CC(=O)C1=C(C)N(Cc2ccc(Cl)cc2)C(=S)NC1c1cccc(Br)c1 (stereo not given) | x | x | x | x | x | n
CCSc1ncc(Cl)c(C(=O)Nc2ccc(S(N)(=O)=O)cc2)n1 | n | u | n | n | n | -85.3
COc1ccc(OC)c(NC(=O)c2cc3c(Cl)nc4ccccc4c3s2)c1 | n | n | n | n | n | n
CCOc1ccccc1NC(=O)C(C)N(c1ccccc1)S(C)(=O)=O (stereo not given) | x | n | n | x | n | n
Cc1cccc(NC(=O)Cn2cc(C(=O)c3ccccc3)c3ccccc32)c1 | x | u | u | x | n | -79.6
COc1ccc(-c2cn3cccnc3n2)cc1NC(=O)Nc1cc(C)ccc1C | x | u | u | n | n | -69.4
